Each sequence was assayed on VDR:RXRa (NR concentration 270 nM, RXRa partner concentration 90 nM) (assay: PBM binding z-score (relative to random genomic background probes); higher = stronger binding; sequences stand for … in GC…GCGATTGACAGCGTAGAATGAAGG).
Method: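 Protein-binding microarray (Agilent 4x180K custom design, double-stranded 60-nt probes: 5' GC cap, 34-nt variable region, 24-nt constant primer region; full probe sequence given). Purified or IVT nuclear receptor:RXRα heterodimers (3:1 NR:RXRα, mostly 270:90 nM) or homodimers were incubated for 1 h in PBS with 2% milk and no ligand, then detected with Alexa488 antibodies. Fluorescence from o1-orientation probes (~5 replicates averaged) was converted to z-scores against 500 random hg19 background probes. Variable regions are seed direct-repeat (DR0–DR5) sites, all their single-nucleotide variants and half-site ablations.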
CCTTACGGGTCACTCCGGGTTATAGCATCGGAGT gave a PBM binding z-score of 4.18.
For TCTTGTAGATCAAGCAGGTGAAGAAAGCCTGAGT, the PBM binding z-score was 0.0815.
With GGAAGGAGGGCAAAGTTGATAGCATCTGTCGACG the PBM binding z-score was 0.964.
AGAACGAGGGCACTGAGTTGATAGCACGGGTGGC was tested, and the PBM binding z-score was 4.52.
With TAGCCTAGGTCATGCGGGCCAGTACAGTGTCGGC the PBM binding z-score was 2.83.
AGAATGACGTTATACGTAGATCAGGGAAGAAAGT showed a PBM binding z-score of -0.532.
For TAGCCTAGGTCATGCGCCAGTATACCACGCGAAC, the PBM binding z-score was 2.01.
For CTTCGGAGGACAGAAGGTCAGAGCTGTCCGCTTT, the PBM binding z-score was 0.953.
For CAAACTAGGCCAAAGGTCAAAGTCGAGCCAACCA, the PBM binding z-score was 4.89.
Sequence TCTTGTAGATCATCAGGAGGTTAAGAAAGATCGA has a PBM binding z-score of 0.351.
Sequence GGAACGAGGGCAAATTTGATAGCATCTGTCGACG has a PBM binding z-score of 0.619.
GGAACGAGGGCAAAGTTGATAACATCTGTCGACG gave a PBM binding z-score of 1.68.
TCTGCTAGGTAAGTTGGTCAGCTAACGAGCTGCC gave a PBM binding z-score of -0.464.
For TAGCCTAGGTCATTGGGCCAGAATAGTACGCATC, the PBM binding z-score was 2.01.
GCTTATGGGTCAAAGGTTATAGCATGAATAGAAT gave a PBM binding z-score of 4.82.
With ATACCAACGTGATCGTGAGGTCGTTGATACTAAC the PBM binding z-score was 1.8.
GCTTGTAGATCGAGGTTAAGAAAGACTAAGCTAA showed a PBM binding z-score of 0.413.
CGAACTAGGTCAGAACAGGACAGTCAAGGATGAT showed a PBM binding z-score of 0.754.
Sequence TCGAGTAGATTAGTCGGGGCATTCAGCCAACATA has a PBM binding z-score of -0.0689.
Sequence CCTAGCAGGCCAGGGTCACTCCAGCATTTCGCTT has a PBM binding z-score of 2.18.
ATCGAAAGGTCGACGAGGTGACTATACACCGTTT showed a PBM binding z-score of 5.95.
CCAGACAGGTGAGAAGGTAATTCAGCCTCGATTA was tested, and the PBM binding z-score was -0.16.
Work on CCGACTGGGGCATAAAGGTTACCATACCATCCGG yielded a PBM binding z-score of 1.4.
ACTATTAGTCGAGACGAGGGCAACCGATAGGTTG showed a PBM binding z-score of 0.293.
ATATGTAGGTTAGCTGGGGTCATTCTGACTAGGC was tested, and the PBM binding z-score was 6.29.
Sequence CCGAGAAGGTTATGGGGCATTCAGGCAACGGTGA has a PBM binding z-score of 0.66.
Work on ACTCGGAGGCCAAAGGTCAGAGCTACGCCAGTGA yielded a PBM binding z-score of 3.11.
In the case of CCAGACAGGTGAAAGGTAACGCAGTCTGGTACGC, the PBM binding z-score is reported as 0.77.
Work on CATACAGGGTCAGCAAGGCCAGAGTAGGGACGGC yielded a PBM binding z-score of 5.7.
CCCCGGAGGACAACAGGAGGTCAGAGCTGCCAGA gave a PBM binding z-score of 1.91.
ACTTACGGGTCAACGAGGTTATAGAACGCGTATA was tested, and the PBM binding z-score was 7.78.
In the case of GTACCTAGGTGAATAGGTCGTTGATGAGTAGGCG, the PBM binding z-score is reported as 0.549.
With TCTGCAAGGTCAACGATGGTCAGCTAATCTGCTA the PBM binding z-score was 4.53.
CCTTACGTGTCAAGGTTATAGCACGGGTGGTACG showed a PBM binding z-score of 0.738.
In the case of CCTTACGGGTCACTGACAGGTTATAGGATTTGGA, the PBM binding z-score is reported as 3.77.
Work on CCTCGGAGGACAACAGCAGGTCAGAGCTGCCAGA yielded a PBM binding z-score of 0.333.
For CCTAGTTGGTCTAGGTCACACACGCTATAGGTAC, the PBM binding z-score was 1.42.
With ATCTCTAGGTAATAGTTCAGTGAATCCCGAGGAT the PBM binding z-score was 0.188.
Work on ATATGTAGGTTAGCTGGGTTCATTCAGACTAGGC yielded a PBM binding z-score of 6.4.
Sequence TCTAGTTGGACAAAGGTCACACACTCGAAATGCG has a PBM binding z-score of 5.09.
